About 79,000 compounds went through this panel and 15% of them were active in at least one assay; those are over-represented in the sample as a whole. The source made the active and inactive calls. Cut-off read from the data, not from the text of the source: active = growth inhibition above about 70%; inactive = the rest.
Legend:
[1] = NCI Yeast Anticancer Drug Screen. Data for the rad52 strain (AID 147);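 note: 0% = growth of vehicle-treated control cultures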; details: S. cerevisiae rad52 mutant growth inhibition, active compounds read high
How it was run: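 Read-out: growth inhibition versus vehicle-treated controls. Cells were a DNA repair-deficient yeast strain treated with compounds.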

[2] = NCI Yeast Anticancer Drug Screen. Data for the wt1 strain (AID 149);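 note: 0% = growth of vehicle-treated wt1 cultures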; details: S. cerevisiae wt1 strain (SPY 50644) growth inhibition, active compounds read high
How it was run: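 wt1 yeast, compound-treated; % growth inhibition vs vehicle control.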

[3] = NCI Yeast Anticancer Drug Screen. Data for the rad50EPP+ strain (AID 151);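 note: 0% = growth of vehicle-treated control cultures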; details: S. cerevisiae rad50 mutant strain, active compounds read high
How it was run: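 Growth inhibition read against vehicle controls in rad50EPP+ yeast, a strain altered in DNA damage repair, after compound exposure.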

[4] = NCI Yeast Anticancer Drug Screen. Data for the mgt1 strain (AID 153); details: S. cerevisiae mgt1 mutant growth inhibition, active compounds read high
How it was run: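 mgt1 yeast grown with test compound; read-out is growth inhibition versus vehicle-treated cultures.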

[5] = NCI Yeast Anticancer Drug Screen. Data for the rad50 strain (AID 155);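 note: 0% = growth of vehicle-only cultures of the same strain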; details: S. cerevisiae rad50 strain growth inhibition, active compounds read high
How it was run: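 Genetically altered yeast (DNA repair pathway); compound treatment; growth inhibition vs vehicle ctrl.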

[6] = NCI Yeast Anticancer Drug Screen. Data for the mec2-1 strain (AID 157); details: S. cerevisiae mec2-1 strain, active compounds read high
How it was run: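 Yeast mec2-1 mutant treated with compound. Readout: growth inhibition vs vehicle controls.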

[7] = NCI Yeast Anticancer Drug Screen. Data for the rad14 strain (AID 159);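 note: 0% = growth of vehicle-treated control cultures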; details: S. cerevisiae rad14 strain growth inhibition, active compounds read high
How it was run: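 Test compounds were applied to a repair-deficient yeast strain. Its growth was then compared with that of cultures given vehicle alone, and inhibition was expressed relative to those controls.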

[8] = NCI Yeast Anticancer Drug Screen. Data for the sgs1 mgt1 strain (AID 161);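 note: 0% = growth of cultures given vehicle only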; details: S. cerevisiae sgs1 mgt1 strain, active compounds read high
How it was run: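 Genetically altered yeast, compound exposure, growth inhibition relative to vehicle.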

[9] = NCI Yeast Anticancer Drug Screen. Data for the CLN2oe strain (AID 163);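 note: 0% = growth of vehicle-only control cultures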; details: S. cerevisiae CLN2oe strain, active compounds read high
How it was run: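 Read-out: yeast growth inhibition, expressed relative to vehicle-only controls. The strain bears an engineered cell-cycle alteration.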

[10] = NCI Yeast Anticancer Drug Screen. Data for the cln2 rad14 strain (AID 165);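 note: 0% = growth equal to vehicle treated cultures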; details: S. cerevisiae cln2 rad14 strain, active compounds read high
How it was run: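 cln2 rad14 yeast strain; compound exposure; growth inhibition read vs vehicle controls.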

[11] = NCI Yeast Anticancer Drug Screen. Data for the bub3 strain (AID 167); details: S. cerevisiae bub3 mutant strain, active compounds read high
How it was run: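 Yeast carrying a defined mutation is treated with each compound, and growth is compared with that of vehicle-exposed cells to give inhibition.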

[12] = NCI Yeast Anticancer Drug Screen. Data for the wt2 strain (AID 169);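 note: 0% = growth of vehicle-treated yeast cultures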; details: S. cerevisiae wt2 strain growth inhibition, active compounds read high
How it was run: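 Read-out: growth inhibition versus vehicle-treated control cultures after compound exposure of the yeast strain.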

[13] = NCI Yeast Anticancer Drug Screen. Data for the mlh1 strain (AID 171);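 note: 0% = growth of vehicle-treated control cultures of the same strain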; details: S. cerevisiae mlh1 strain growth inhibition, active compounds read high
How it was run: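 Read-out: growth inhibition versus vehicle controls. Strain: engineered yeast with a defined DNA repair or cell cycle defect, compound-treated.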

[14] = NCI Yeast Anticancer Drug Screen. Data for the sgs1 strain (AID 173);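 note: 0% = growth of vehicle-only control cultures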; details: S. cerevisiae sgs1 mutant, active compounds read high
How it was run: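 Read-out: yeast growth inhibition relative to vehicle controls, following compound exposure of a strain with a defined DNA repair/cell cycle alteration.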

[15] = NCI Yeast Anticancer Drug Screen. Data for the mlh1 rad18 strain (AID 175); details: S. cerevisiae mlh1 rad18 strain growth inhibition, active compounds read high
How it was run: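 Yeast w/ defined DNA-repair lesions; compound exposure; growth vs vehicle controls → % inhibition.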

[16] = NCI Yeast Anticancer Drug Screen. Data for the rad18 strain (AID 177); details: S. cerevisiae rad18 mutant growth inhibition, active compounds read high
How it was run: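 Readout: growth inhibition vs vehicle controls. Cells: genetically altered yeast strain, DNA repair defect.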

[17] = at 5.0 µM (retest, dose inferred, filed as 0.5)
[18] = at 50.0 µM (retest, dose inferred, filed as 5.0)

Measured: growth inhibition

COC(=O)c1cnc(Cl)c([N+](=O)[O-])c1
inactive: [1]; at 1.2 µM 17% | [1]; at 3.7 µM 53% | [2]; at 1.2 µM 6% | [2]; at 3.7 µM 15% | [3]; at 1.2 µM 14% | [3]; at 3.7 µM 48% | [4]; at 1.2 µM 2% | [4]; at 3.7 µM 23% | [5]; at 1.2 µM 22% | [6]; at 1.2 µM 5% | [6]; at 3.7 µM 10% | [6]; [17] 41% | [7]; at 1.2 µM 2% | [7]; at 3.7 µM 18% | [7]; at 11.0 µM 39% | [8]; [17] 47% | [9]; at 1.2 µM 0% | [9]; at 3.7 µM 5% | [9]; at 11.0 µM 48% | [10]; [17] 2% | [11]; at 1.2 µM 2% | [11]; at 3.7 µM 7% | [11]; [17] 24% | [12]; at 1.2 µM 4% | [12]; at 3.7 µM 20% | [13]; at 1.2 µM 3% | [13]; at 3.7 µM 11% | [14]; at 1.2 µM 5% | [14]; at 3.7 µM 20% | [16]; at 1.2 µM 4% | [16]; at 3.7 µM 29%
active: [1]; at 11.0 µM 94% | [1]; at 33.0 µM 98% | [1]; at 100.0 µM 99% | [2]; at 11.0 µM 82% | [2]; at 33.0 µM 99% | [2]; at 100.0 µM 99% | [3]; at 11.0 µM 93% | [3]; at 33.0 µM 98% | [3]; at 100.0 µM 99% | [4]; at 11.0 µM 92% | [4]; at 33.0 µM 99% | [4]; at 100.0 µM 99% | [5]; at 3.7 µM 75% | [5]; [17] 79% | [5]; at 11.0 µM 97% | [5]; at 33.0 µM 99% | [5]; [18] 98% | [5]; at 50.0 µM 99.5% | [5]; at 100.0 µM 99% | [6]; at 11.0 µM 72% | [6]; at 33.0 µM 98% | [6]; [18] 99% | [6]; at 50.0 µM 99.5% | [6]; at 100.0 µM 99% | [7]; at 33.0 µM 97% | [7]; at 100.0 µM 99% | [8]; [18] 99% | [8]; at 50.0 µM 99.3% | [9]; at 33.0 µM 97% | [9]; at 100.0 µM 99% | [10]; [18] 98% | [10]; at 50.0 µM 94.8% | [11]; at 11.0 µM 85% | [11]; at 33.0 µM 98% | [11]; [18] 99% | [11]; at 50.0 µM 98.9% | [11]; at 100.0 µM 99% | [12]; at 11.0 µM 88% | [12]; at 33.0 µM 99% | [12]; at 100.0 µM 99% | [13]; at 11.0 µM 92% | [13]; at 33.0 µM 99% | [13]; at 100.0 µM 100% | [14]; at 11.0 µM 88% | [14]; at 33.0 µM 98% | [14]; at 100.0 µM 99% | [15]; [17] 72% | [15]; [18] 98% | [15]; at 50.0 µM 98.5% | [16]; at 11.0 µM 95% | [16]; at 33.0 µM 98% | [16]; at 100.0 µM 99%

ClCCCOc1c(Cl)cc(Cl)cc1Cl
inactive: [1]; at 1.2 µM -2% | [1]; at 3.7 µM 2% | [1]; at 11.0 µM 5% | [1]; at 33.0 µM -3% | [1]; at 100.0 µM 10% | [2]; at 1.2 µM -1% | [2]; at 3.7 µM -2% | [2]; at 11.0 µM -3% | [2]; at 33.0 µM -5% | [2]; at 100.0 µM -1% | [3]; at 1.2 µM -4% | [3]; at 3.7 µM 4% | [3]; at 11.0 µM 13% | [3]; at 33.0 µM 10% | [3]; at 100.0 µM 32% | [4]; at 1.2 µM 0% | [4]; at 3.7 µM -1% | [4]; at 11.0 µM -2% | [4]; at 33.0 µM -1% | [4]; at 100.0 µM 1% | [5]; at 1.2 µM -2% | [5]; at 3.7 µM 4% | [5]; [17] 1% | [5]; at 11.0 µM 5% | [5]; at 33.0 µM 0% | [5]; [18] 13% | [5]; at 50.0 µM -7.15% | [5]; at 100.0 µM 10% | [6]; at 1.2 µM -2% | [6]; at 3.7 µM -2% | [6]; [17] -27% | [6]; at 11.0 µM -2% | [6]; at 33.0 µM -1% | [6]; [18] -12% | [6]; at 50.0 µM 8.65% | [6]; at 100.0 µM 1% | [7]; at 1.2 µM -4% | [7]; at 3.7 µM 2% | [7]; at 11.0 µM 5% | [7]; at 33.0 µM 1% | [7]; at 100.0 µM 13% | [8]; [17] 17% | [8]; [18] 15% | [8]; at 50.0 µM -2.55% | [9]; at 1.2 µM 1% | [9]; at 3.7 µM 0% | [9]; at 11.0 µM 0% | [9]; at 33.0 µM 1% | [9]; at 100.0 µM 5% | [10]; [17] 16% | [10]; [18] 25% | [10]; at 50.0 µM 29.6% | [11]; at 1.2 µM 0% | [11]; at 3.7 µM 1% | [11]; [17] 14% | [11]; at 11.0 µM -2% | [11]; at 33.0 µM -1% | [11]; [18] 13% | [11]; at 50.0 µM 0.6% | [11]; at 100.0 µM 0% | [12]; at 1.2 µM -7% | [12]; at 3.7 µM 1% | [12]; at 11.0 µM -7% | [12]; at 33.0 µM -2% | [12]; at 100.0 µM -8% | [13]; at 1.2 µM -2% | [13]; at 3.7 µM 0% | [13]; at 11.0 µM 3% | [13]; at 33.0 µM -1% | [13]; at 100.0 µM 9% | [14]; at 1.2 µM -15% | [14]; at 3.7 µM -22% | [14]; at 11.0 µM -21% | [14]; at 33.0 µM -5% | [14]; at 100.0 µM 10% | [15]; [17] 15% | [15]; [18] 60% | [15]; at 50.0 µM 27.1% | [16]; at 1.2 µM -4% | [16]; at 3.7 µM 12% | [16]; at 11.0 µM 12% | [16]; at 33.0 µM -2% | [16]; at 100.0 µM 6%
